# Laboratory results reported in PubChem BioAssay (Tox21).
# Records with an inconclusive call do not appear. Entries that show only a call come without a potency. A number with no mark means an inactive call. Calls of active or inactive are those of the source. The call rests on the fitted dose curve; in most records, active means well fitted curve in the direction sought with a large enough effect in the repeat runs; inconclusive means weak or mixed curves; inactive means no such curve, though single readings can be large; an effect the other way counts as inactive or inconclusive.
# Experiments:
# [1] = qHTS assay to identify small molecule agonists of the RXR signaling pathway - cell viability counter screen (AID 1159529);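 further: HEK 293T cells carrying an RXR-alpha UAS beta-lactamase reporter; series mostly up to about 77 µM; nearly all actives have a fitted effect of over 50% in size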
# Procedure, shortened: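 In this parallel viability measure, GeneBLAzer RXR-alpha HEK 293T cells (2% charcoal-stripped FBS) were given a 5 hr preincubation, treated with compounds 16 hr at 37 C, and read by CellTiter-Glo luminescence.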
# [2] = qHTS assay to identify small molecule antagonists of the retinoid acid receptor (RAR) signaling pathway - cell viability counter screen (AID 1159551); further: nearly all actives have a fitted effect of over 35% in size
# Procedure, shortened: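 Measured by luminescent ATP detection, viability reflects C3RL4 cells treated 6 h at 37 C with test chemicals in the presence of 1 uM (final) retinol.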
# [3] = qHTS assay to identify small molecule antagonists of the retinoic acid receptor (RAR) signaling pathway (AID 1159552; further: nearly all actives have a fitted effect of over 50% in size)
# Procedure, shortened: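 C3RL4 RARE-luc cells, overnight plating; retinol 1 uM final added right after compound; 6 hr 37 C; luciferase read at 30 min RT.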
# [4] = qHTS assay to identify small molecule agonists of the retinoic acid receptor (RAR) signaling pathway (AID 1159553); further: potency means the concentration at half of the fitted maximal effect
# Procedure, shortened: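 6 hr compound exposure (DMSO vehicle) of overnight-plated C3RL4 RARE-luc cells at 37 C; luminescence quantified after 30 min RT with luciferase reagent.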
# [5] = qHTS assay to identify small molecule antagonists of the estrogen related receptor (ERR) signaling pathway from Tox21 library - cell viability counter screen (AID 1224834); further: nearly all actives have a fitted effect of over 30% in size
# Procedure, shortened: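 Seeded ERR cells were rested 6 h at 37 C/5% CO2 before compounds, positive and negative controls or DMSO were added. Incubation continued for 17.5 h, and viability was then quantified by CellTiter-Fluor fluorescence.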
# [6] = target: Luciferin 4-monooxygenase (Photinus pyralis) (UniProt P08659); test: qHTS assay to identify small molecule inhibitors of firefly luciferase (AID 1224835); further: nearly all actives have a fitted effect of over 25% in size; further: potency means the concentration at half of the fitted maximal effect; on activity change, negative = inhibition: series mostly up to about 120 µM
# Procedure, shortened: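 Inhibition of purified Photinus luciferase is measured by luminescence. Substrate levels (D-luciferin, ATP) sit at their KM values. Each compound is tested in a concentration series.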
# [7] = qHTS assay to identify small molecule agonists of the constitutive androstane receptor (CAR) signaling pathway - cell viability counter screen (AID 1224836); further: series mostly up to about 92 µM; nearly all actives have a fitted effect of over 45% in size
# Procedure, shortened: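 Using CellTiter-Fluor, viability of HepG2 cells harbouring hCAR and CYP2B6-2.2kb was measured following 23 h incubation with a 15-concentration compound series plus PK11195 (0.75 uM final).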
# [8] = qHTS assay to identify small molecule antagonists of the constitutive androstane receptor (CAR) signaling pathway - cell viability counter screen (AID 1224837); further: series mostly up to about 92 µM; nearly all actives have a fitted effect of over 45% in size
# Procedure, shortened: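 To flag cytotoxic false antagonists, HepG2 hCAR/CYP2B6-2.2kb cells were treated 23 hr with 15-concentration compound series and 50 nM CITCO at 37 C/5% CO2; CellTiter-Fluor fluorescence was the measured end point.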
# [9] = target: Nuclear receptor subfamily 1 group I member 3 (Homo sapiens) (UniProt Q14994); test: qHTS assay to identify small molecule antagonists of the constitutive androstane receptor (CAR) signaling pathway (AID 1224838);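 further: HepG2 cells stably expressing hCAR with CYP2B6 luciferase reporter stimulated by CITCO; nearly all actives have a fitted effect of over 40% in size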
# Procedure, shortened: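 Human hepatoma HepG2 cells expressing hCAR and a CYP2B6 promoter (2.2 kb) luciferase construct; compound titration (15 points) with 50 nM CITCO final, 24 h at 37 C/5% CO2; luminescence via ONE-Glo after 30 min at room temperature.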
# [10] = target: Nuclear receptor subfamily 1 group I member 3 (Homo sapiens) (UniProt Q14994); test: qHTS assay to identify small molecule agonists of the constitutive androstane receptor (CAR) signaling pathway (AID 1224839); further: nearly all actives have a fitted effect of over 15% in size; further: potency means the concentration at half of the fitted maximal effect;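 on activation: HepG2 cells stably carrying human CAR and a CYP2B6 luciferase reporter; series mostly up to about 92 µM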
# Procedure, shortened: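 Double-stable HepG2 cells (hCAR, CYP2B6-2.2kb) seeded 4 h before compound addition. Exposure 24 h with 0.75 uM PK11195 final. Luciferase detected by ONE-Glo.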
# Chain of Nuclear receptor subfamily 1 group I member 3 (Homo sapiens) (Q14994 whole entry, looked up): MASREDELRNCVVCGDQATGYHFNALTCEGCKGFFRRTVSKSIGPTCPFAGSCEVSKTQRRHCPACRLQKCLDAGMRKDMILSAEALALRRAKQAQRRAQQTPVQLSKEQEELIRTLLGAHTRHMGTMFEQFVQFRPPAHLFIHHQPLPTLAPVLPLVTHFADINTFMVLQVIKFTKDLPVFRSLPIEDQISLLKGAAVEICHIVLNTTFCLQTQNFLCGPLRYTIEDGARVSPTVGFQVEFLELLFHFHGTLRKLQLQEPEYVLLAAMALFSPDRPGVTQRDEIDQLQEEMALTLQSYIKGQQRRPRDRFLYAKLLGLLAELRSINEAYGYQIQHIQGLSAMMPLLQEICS
# Chain of Luciferin 4-monooxygenase (Photinus pyralis) (P08659 whole entry, looked up): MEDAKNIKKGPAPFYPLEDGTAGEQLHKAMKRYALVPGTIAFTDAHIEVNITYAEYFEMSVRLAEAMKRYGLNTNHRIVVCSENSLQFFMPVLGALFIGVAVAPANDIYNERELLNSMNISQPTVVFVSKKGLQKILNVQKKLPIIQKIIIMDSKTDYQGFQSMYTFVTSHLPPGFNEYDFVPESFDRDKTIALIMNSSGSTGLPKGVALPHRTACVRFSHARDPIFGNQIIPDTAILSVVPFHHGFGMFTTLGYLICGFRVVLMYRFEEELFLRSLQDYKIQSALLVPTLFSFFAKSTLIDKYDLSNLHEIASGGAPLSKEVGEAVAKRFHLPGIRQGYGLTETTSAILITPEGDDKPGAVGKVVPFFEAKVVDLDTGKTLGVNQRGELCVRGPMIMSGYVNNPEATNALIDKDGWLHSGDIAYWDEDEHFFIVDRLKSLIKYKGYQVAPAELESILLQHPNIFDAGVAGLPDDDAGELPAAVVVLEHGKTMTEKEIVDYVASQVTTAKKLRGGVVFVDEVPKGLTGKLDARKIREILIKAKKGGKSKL
SMILES,outcome [1],outcome [2],outcome [3],Potency [4],outcome [5],Potency [6],outcome [7],outcome [8],Potency [9],Potency [10],"activity change, negative = cytotoxicity [1]","activity change, negative = cytotoxicity [2]","activity, negative = inhibition [3]","viability change, negative = cytotoxic [5]","activity change, negative = inhibition [6]","viability change, negative = cytotoxic [7]","activity change, negative = cytotoxicity [8]","activity, negative = inhibition [9]",activation [10]
COC(C)(OC)OC,inactive,inactive,inactive,inactive,inactive,inactive,inactive,inactive,inactive,inactive,–,–,–,–,–,–,–,–,–
[O-][n+]1cccc(/C(Cl)=N/OC[C@@H](O)CN2CCCCC2)c1,inactive,inactive,inactive,inactive,inactive,inactive,inactive,inactive,inactive,inactive,–,–,–,–,–,–,–,–,–
O=Cc1cc2ccccc2o1,inactive,inactive,inactive,inactive,inactive,inactive,inactive,inactive,inactive,inactive,–,–,–,–,–,–,–,–,–
CC1(C)O[C@H]2CC(=O)OC[C@]23[C@H]2CC[C@@]4(C)[C@H](c5ccoc5)OC(=O)[C@H]5O[C@]54[C@]2(C)C(=O)C[C@@H]13,inactive,inactive,inactive,inactive,inactive,inactive,inactive,inactive,inactive,inactive,–,–,–,–,–,–,–,–,–
CCOC(CN1CCN(CC(C)C(=O)c2ccccc2)CC1)c1ccccc1 (stereo not given),–,–,–,inactive,–,–,–,–,–,–,-11.3% [at 15.8 µM],3.44% [at 19 µM],1.21% [at 19 µM],-3.03% [at 19 µM],-1.09% [at 23.6 µM],0.779% [at 19 µM],3.98% [at 19 µM],-25.3% [at 19 µM],-1.5% [at 19 µM]
COC(=O)/C=C\C(=O)O,inactive,inactive,inactive,inactive,inactive,inactive,inactive,inactive,inactive,inactive,–,–,–,–,–,–,–,–,–
CC(C)NC(=O)c1ccc(C=O)cc1,inactive,inactive,inactive,26.6 µM (active),inactive,17.4 µM (active),inactive,inactive,inactive,inactive,–,–,–,–,–,–,–,–,–
CC(=O)CCc1ccc(OC(C)=O)cc1,inactive,inactive,inactive,inactive,inactive,inactive,inactive,inactive,inactive,inactive,–,–,–,–,–,–,–,–,–
CC(C)=CCC[C@@](C)(O)[C@H]1CC=C(C)CC1,inactive,inactive,inactive,inactive,inactive,inactive,inactive,inactive,inactive,inactive,–,–,–,–,–,–,–,–,–
O=C(O)CSCC(=O)NC1CCSC1=O (stereo not given),inactive,inactive,inactive,inactive,inactive,inactive,inactive,inactive,inactive,inactive,–,–,–,–,–,–,–,–,–
[O]=[Mo](=[O])=[O],–,–,–,inactive,–,–,–,–,–,–,-1.21% [at 15.8 µM],3.04% [at 19 µM],8.42% [at 19 µM],3.34% [at 19 µM],0.269% [at 23.6 µM],-3.23% [at 19 µM],-0.0508% [at 19 µM],-9.59% [at 19 µM],-3.75% [at 19 µM]
C=CCCCCCCCC,inactive,inactive,inactive,inactive,inactive,inactive,inactive,inactive,inactive,inactive,–,–,–,–,–,–,–,–,–
CC(=O)O[C@H]1C[C@@H]2CC[C@@]1(C)C2(C)C,inactive,inactive,inactive,inactive,inactive,inactive,inactive,inactive,inactive,inactive,–,–,–,–,–,–,–,–,–
CCC(=O)Oc1ccc2c(c1)CC[C@@H]1[C@@H]2CC[C@@]2(C)[C@H]1C[C@@H](OC(=O)CC)[C@@H]2OC(=O)CC,inactive,inactive,inactive,inactive,inactive,inactive,inactive,inactive,inactive,inactive,–,–,–,–,–,–,–,–,–
CCCCCCC1(C)CCC(=O)O1 (stereo not given),inactive,inactive,inactive,inactive,inactive,inactive,inactive,inactive,inactive,inactive,–,–,–,–,–,–,–,–,–
CC1(C)Oc2ccc(C#N)cc2[C@@H](N2CCCC2=O)[C@@H]1O,inactive,inactive,inactive,inactive,inactive,inactive,inactive,inactive,inactive,inactive,–,–,–,–,–,–,–,–,–
C[C@]12CCC(=O)C=C1CC[C@H]1[C@@H]3CC[C@](O)(C(=O)CO)[C@@]3(C)C[C@H](O)[C@@]12F,inactive,inactive,inactive,inactive,inactive,inactive,inactive,inactive,inactive,inactive,–,–,–,–,–,–,–,–,–
Cc1ccnc(N)c1,inactive,inactive,inactive,inactive,inactive,inactive,inactive,inactive,inactive,inactive,–,–,–,–,–,–,–,–,–
C=CCN1C[C@H](C(=O)N(CCCN(C)C)C(=O)NCC)C[C@@H]2c3cccc4[nH]cc(c34)C[C@H]21,inactive,inactive,inactive,inactive,inactive,inactive,inactive,inactive,inactive,inactive,–,–,–,–,–,–,–,–,–
CN(C)C(C)(C)CO,inactive,inactive,inactive,inactive,inactive,inactive,inactive,inactive,inactive,inactive,–,–,–,–,–,–,–,–,–
CC1c2ccccc2CN1NC(=O)c1ccc(Cl)c(S(N)(=O)=O)c1 (stereo not given),inactive,inactive,inactive,inactive,inactive,inactive,inactive,inactive,inactive,inactive,–,–,–,–,–,–,–,–,–
Nc1nnnn1-c1ccccc1,inactive,inactive,inactive,inactive,inactive,inactive,inactive,inactive,inactive,inactive,–,–,–,–,–,–,–,–,–
c1ccc(B(c2ccccc2)c2ccccc2)cc1,inactive,inactive,inactive,54.4 µM (active),inactive,31.7 µM (active),inactive,inactive,inactive,48.5 µM (active),–,–,–,–,–,–,–,–,–
